# What was measured:
# Experiment in all cases: DAPPL (digital affinity profiling via proximity ligation, sequencing); 10 mM Tris-HCl pH 7.5, 50 mM NaCl, 1 mM DTT, 4% glycerol, room temperature, 30 min; GST-TFs on glutathione beads, 16-mer random dsDNA library, 0.1% formaldehyde crosslink after washing; high values mean tight binding
# Details in all cases: protein: recombinant; tags: N-terminal GST; dsDNA, one strand shown
# [1] = biological target: T1, FLI1 (Homo sapiens, UniProt Q01543 1-452)
# T1 sequence: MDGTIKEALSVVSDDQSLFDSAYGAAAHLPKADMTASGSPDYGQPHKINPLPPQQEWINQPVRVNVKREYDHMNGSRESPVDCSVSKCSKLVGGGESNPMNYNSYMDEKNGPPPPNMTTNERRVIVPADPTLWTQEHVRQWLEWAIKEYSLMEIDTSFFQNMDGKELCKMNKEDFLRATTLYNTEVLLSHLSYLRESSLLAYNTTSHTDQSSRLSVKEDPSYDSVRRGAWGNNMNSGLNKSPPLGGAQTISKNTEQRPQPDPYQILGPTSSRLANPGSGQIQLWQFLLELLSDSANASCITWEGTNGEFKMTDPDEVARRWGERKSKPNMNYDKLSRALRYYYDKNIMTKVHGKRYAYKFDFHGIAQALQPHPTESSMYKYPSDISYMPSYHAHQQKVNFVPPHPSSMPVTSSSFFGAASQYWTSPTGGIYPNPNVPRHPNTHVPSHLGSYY
# Procedure, shortened: (§1)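 Pools were built from human transcription factors expressed in yeast as GST fusions, captured on glutathione beads and DNA-barcoded, along with a tag-only sample. Incubation with 200 nmole of a 16-mer random double-stranded DNA library lasted 30 min at room temperature in Tris/NaCl/DTT/glycerol buffer, and was followed by washing, 0.1% formaldehyde crosslinking, proximity ligation, PCR amplification and Illumina NextSeq500 sequencing. Binding signal is the quotient of each hexamer's read frequency for a factor and its frequency for the tag-only sample.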
# [2] = biological target: T2, ELK1 (Homo sapiens, UniProt P19419 1-428)
# T2 sequence: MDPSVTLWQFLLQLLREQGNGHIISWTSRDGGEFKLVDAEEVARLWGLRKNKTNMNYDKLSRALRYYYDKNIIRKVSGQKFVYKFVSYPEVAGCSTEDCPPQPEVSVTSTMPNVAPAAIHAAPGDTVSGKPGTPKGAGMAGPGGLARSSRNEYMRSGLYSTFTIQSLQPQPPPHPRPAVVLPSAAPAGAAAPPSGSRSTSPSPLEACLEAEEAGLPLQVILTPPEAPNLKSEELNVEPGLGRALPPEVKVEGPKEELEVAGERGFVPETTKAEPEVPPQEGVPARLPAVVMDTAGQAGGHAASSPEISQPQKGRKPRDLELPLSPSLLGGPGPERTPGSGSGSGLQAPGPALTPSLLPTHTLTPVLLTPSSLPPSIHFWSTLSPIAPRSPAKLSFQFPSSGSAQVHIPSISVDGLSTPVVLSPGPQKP
# Procedure, shortened: as §1
# [3] = biological target: T3, GABPA (Homo sapiens, UniProt Q06546 1-454)
# T3 sequence: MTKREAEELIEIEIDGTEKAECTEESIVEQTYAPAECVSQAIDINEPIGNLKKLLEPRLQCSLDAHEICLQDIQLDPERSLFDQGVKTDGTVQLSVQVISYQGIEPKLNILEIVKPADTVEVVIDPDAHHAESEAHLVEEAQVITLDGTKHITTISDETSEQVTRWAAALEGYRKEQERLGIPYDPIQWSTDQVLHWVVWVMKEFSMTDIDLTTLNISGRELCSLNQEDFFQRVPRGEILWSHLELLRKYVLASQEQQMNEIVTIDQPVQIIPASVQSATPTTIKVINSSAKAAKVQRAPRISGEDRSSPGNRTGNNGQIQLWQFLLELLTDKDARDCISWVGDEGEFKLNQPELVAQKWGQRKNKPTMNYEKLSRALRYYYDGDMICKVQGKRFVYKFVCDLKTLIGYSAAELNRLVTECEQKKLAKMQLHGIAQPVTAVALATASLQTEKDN
# Procedure, shortened: as §1
# [4] = biological target: T4, ERG (Homo sapiens, UniProt P11308 1-479)
# T4 sequence: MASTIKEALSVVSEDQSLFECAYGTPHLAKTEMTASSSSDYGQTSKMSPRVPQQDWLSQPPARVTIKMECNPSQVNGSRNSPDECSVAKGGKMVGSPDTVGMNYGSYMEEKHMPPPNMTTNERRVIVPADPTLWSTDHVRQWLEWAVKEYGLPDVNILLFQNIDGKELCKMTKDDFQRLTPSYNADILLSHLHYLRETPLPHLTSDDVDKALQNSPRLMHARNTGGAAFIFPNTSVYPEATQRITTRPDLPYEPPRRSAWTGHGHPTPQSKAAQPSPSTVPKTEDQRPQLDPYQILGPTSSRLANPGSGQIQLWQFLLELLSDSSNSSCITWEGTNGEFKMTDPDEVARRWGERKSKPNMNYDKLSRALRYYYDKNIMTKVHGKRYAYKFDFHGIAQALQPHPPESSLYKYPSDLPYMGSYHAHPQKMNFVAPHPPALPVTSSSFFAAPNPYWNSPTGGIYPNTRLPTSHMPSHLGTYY
# Procedure, shortened: as §1
# [5] = biological target: ELF1 (Homo sapiens, UniProt P32519 1-619)
# Sequence of ELF1 (P32519 whole entry): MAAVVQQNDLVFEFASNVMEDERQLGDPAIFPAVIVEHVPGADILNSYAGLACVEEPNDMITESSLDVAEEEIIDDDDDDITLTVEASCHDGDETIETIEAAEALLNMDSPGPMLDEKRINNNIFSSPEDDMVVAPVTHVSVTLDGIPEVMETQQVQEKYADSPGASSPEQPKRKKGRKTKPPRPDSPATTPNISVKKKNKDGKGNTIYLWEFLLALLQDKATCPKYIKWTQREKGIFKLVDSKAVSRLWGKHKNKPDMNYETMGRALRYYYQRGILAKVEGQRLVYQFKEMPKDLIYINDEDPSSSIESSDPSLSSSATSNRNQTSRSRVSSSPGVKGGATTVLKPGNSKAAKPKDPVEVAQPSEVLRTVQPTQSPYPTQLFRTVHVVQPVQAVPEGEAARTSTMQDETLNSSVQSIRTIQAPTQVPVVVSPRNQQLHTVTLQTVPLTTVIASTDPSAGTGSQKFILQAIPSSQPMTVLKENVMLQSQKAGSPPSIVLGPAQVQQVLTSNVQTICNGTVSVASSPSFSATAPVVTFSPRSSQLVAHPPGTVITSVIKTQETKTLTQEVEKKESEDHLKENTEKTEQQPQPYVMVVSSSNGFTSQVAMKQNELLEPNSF
# Procedure, shortened: as §1
# [6] = biological target: T5, EHF (Homo sapiens, UniProt Q9NZC4 1-300)
# T5 sequence: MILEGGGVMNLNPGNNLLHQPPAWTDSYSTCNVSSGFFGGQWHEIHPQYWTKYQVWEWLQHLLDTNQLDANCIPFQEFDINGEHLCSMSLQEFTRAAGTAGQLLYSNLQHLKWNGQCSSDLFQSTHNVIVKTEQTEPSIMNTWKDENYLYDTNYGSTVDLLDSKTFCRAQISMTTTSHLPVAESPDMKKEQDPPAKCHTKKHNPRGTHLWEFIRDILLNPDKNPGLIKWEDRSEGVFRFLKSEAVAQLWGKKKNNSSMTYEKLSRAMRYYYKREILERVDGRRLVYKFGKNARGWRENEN
# Procedure, shortened: as §1
# [7] = biological target: SPI1 (Homo sapiens, UniProt P17947 1-270)
# Procedure, shortened: as §1
# [8] = biological target: SPIB (Homo sapiens, UniProt Q01892 1-262)
# Sequence of SPIB (Q01892 whole entry): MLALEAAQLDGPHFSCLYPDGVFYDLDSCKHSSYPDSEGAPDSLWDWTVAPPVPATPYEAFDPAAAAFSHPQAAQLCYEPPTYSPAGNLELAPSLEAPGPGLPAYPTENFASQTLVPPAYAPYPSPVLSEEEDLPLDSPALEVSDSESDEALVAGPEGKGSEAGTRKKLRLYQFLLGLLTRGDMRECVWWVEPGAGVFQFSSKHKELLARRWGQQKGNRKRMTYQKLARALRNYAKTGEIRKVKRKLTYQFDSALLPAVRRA
# Procedure, shortened: as §1
# [9] = biological target: T6, ELK3 (Homo sapiens, UniProt P41970 1-407)
# T6 sequence: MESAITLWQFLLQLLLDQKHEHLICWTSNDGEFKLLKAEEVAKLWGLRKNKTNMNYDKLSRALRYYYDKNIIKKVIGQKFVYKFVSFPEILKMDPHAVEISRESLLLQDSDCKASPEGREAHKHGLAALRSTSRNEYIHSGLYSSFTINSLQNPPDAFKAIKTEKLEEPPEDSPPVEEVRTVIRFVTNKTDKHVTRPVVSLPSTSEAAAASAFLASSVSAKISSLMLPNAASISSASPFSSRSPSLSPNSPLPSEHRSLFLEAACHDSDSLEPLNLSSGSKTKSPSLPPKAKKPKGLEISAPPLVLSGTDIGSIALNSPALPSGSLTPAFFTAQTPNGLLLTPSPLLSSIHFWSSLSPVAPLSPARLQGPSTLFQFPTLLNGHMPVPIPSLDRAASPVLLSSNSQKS
# Procedure, shortened: as §1
Sequence,binding signal [1],binding signal [2],binding signal [3],binding signal [4],binding signal [5],binding signal [6],binding signal [7],binding signal [8],binding signal [9]
AGCACT,"1.38 fold enrichment (6-mer frequency, TF over GST control)","1.52 fold enrichment (6-mer frequency, TF over GST control)","1.41 fold enrichment (6-mer frequency, TF over GST control)","1.48 fold enrichment (6-mer frequency, TF over GST control)","1.4 fold enrichment (6-mer frequency, TF over GST control)","1.36 fold enrichment (6-mer frequency, TF over GST control)","1.4 fold enrichment (6-mer frequency, TF over GST control)","1.44 fold enrichment (6-mer frequency, TF over GST control)","1.62 fold enrichment (6-mer frequency, TF over GST control)"
TATGGG,"1.23 fold enrichment (6-mer frequency, TF over GST control)","1.06 fold enrichment (6-mer frequency, TF over GST control)","1.25 fold enrichment (6-mer frequency, TF over GST control)","1.15 fold enrichment (6-mer frequency, TF over GST control)","1.16 fold enrichment (6-mer frequency, TF over GST control)","1.37 fold enrichment (6-mer frequency, TF over GST control)","1.21 fold enrichment (6-mer frequency, TF over GST control)","1.27 fold enrichment (6-mer frequency, TF over GST control)","1.18 fold enrichment (6-mer frequency, TF over GST control)"
CTTAGC,"1.22 fold enrichment (6-mer frequency, TF over GST control)","1.17 fold enrichment (6-mer frequency, TF over GST control)","1.26 fold enrichment (6-mer frequency, TF over GST control)","1.22 fold enrichment (6-mer frequency, TF over GST control)","1.22 fold enrichment (6-mer frequency, TF over GST control)","1.25 fold enrichment (6-mer frequency, TF over GST control)","1.21 fold enrichment (6-mer frequency, TF over GST control)","1.21 fold enrichment (6-mer frequency, TF over GST control)","1.22 fold enrichment (6-mer frequency, TF over GST control)"
TCGACC,"1.28 fold enrichment (6-mer frequency, TF over GST control)","1.32 fold enrichment (6-mer frequency, TF over GST control)","1.4 fold enrichment (6-mer frequency, TF over GST control)","1.27 fold enrichment (6-mer frequency, TF over GST control)","1.29 fold enrichment (6-mer frequency, TF over GST control)","1.23 fold enrichment (6-mer frequency, TF over GST control)","1.29 fold enrichment (6-mer frequency, TF over GST control)","1.28 fold enrichment (6-mer frequency, TF over GST control)","1.35 fold enrichment (6-mer frequency, TF over GST control)"
GCTCAA,"1.05 fold enrichment (6-mer frequency, TF over GST control)","1.1 fold enrichment (6-mer frequency, TF over GST control)","1.05 fold enrichment (6-mer frequency, TF over GST control)","1.15 fold enrichment (6-mer frequency, TF over GST control)","1.09 fold enrichment (6-mer frequency, TF over GST control)","1.13 fold enrichment (6-mer frequency, TF over GST control)","1.09 fold enrichment (6-mer frequency, TF over GST control)","1.1 fold enrichment (6-mer frequency, TF over GST control)","1.01 fold enrichment (6-mer frequency, TF over GST control)"
ATTTTG,"1.19 fold enrichment (6-mer frequency, TF over GST control)","1.25 fold enrichment (6-mer frequency, TF over GST control)","1.33 fold enrichment (6-mer frequency, TF over GST control)","1.2 fold enrichment (6-mer frequency, TF over GST control)","1.28 fold enrichment (6-mer frequency, TF over GST control)","1.3 fold enrichment (6-mer frequency, TF over GST control)","1.31 fold enrichment (6-mer frequency, TF over GST control)","1.28 fold enrichment (6-mer frequency, TF over GST control)","1.14 fold enrichment (6-mer frequency, TF over GST control)"
TTCGTC,"1.36 fold enrichment (6-mer frequency, TF over GST control)","1.33 fold enrichment (6-mer frequency, TF over GST control)","1.33 fold enrichment (6-mer frequency, TF over GST control)","1.23 fold enrichment (6-mer frequency, TF over GST control)","1.32 fold enrichment (6-mer frequency, TF over GST control)","1.27 fold enrichment (6-mer frequency, TF over GST control)","1.29 fold enrichment (6-mer frequency, TF over GST control)","1.27 fold enrichment (6-mer frequency, TF over GST control)","1.22 fold enrichment (6-mer frequency, TF over GST control)"

# Source: paper PMC7862700, “An all-to-all approach to the identification of sequence-specific readers for epigenetic DNA modifications on cytosine”
